A selection: hits, their analogues and other compounds. The true share with any hit is near 11%.
PNC assembly inh = blocks assembly of the perinucleolar compartment; PC3M PTB-GFP, PNC prevalence imaging, 16 h; active compounds read low; activity change (PNC), negative = inhibition, % at 10 µM; actives 3.1% (n = 140,000); AID 2417;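 active means readout at or below -70, meaning at least 70% loss of cells showing the perinucleolar compartment, a nuclear body marking cancer cells; inconclusive means readout between -30 and a set limit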
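Compounds are pinned in duplicate onto adhered PC3M cells stably expressing GFP-tagged PTB and incubated 16 h at 37 C. Cells are then fixed, nuclei stained with Hoechst, and PNC-positive cells counted.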
HPGD inh = inhibitors of human 15-hydroxyprostaglandin dehydrogenase (HPGD) | P15428 | purified HPGD, NADH fluorescence kinetic, PGE2 substrate | Potency, µM, most hits filed as inhibitors | actives 4.3% (n = 150,000) | AID 894
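20 nM HPGD preincubated 15 min at room temperature with compound in 50 mM Tris-HCl pH 8, 0.01% Tween 20. Started with 1 mM NAD+ and 30 uM prostaglandin E2; NADH fluorescence (360/450 nm) read 5 times over 30-s intervals, last minus first.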
ALDH1A1 inh = blocks purified human ALDH1A1 activity. Purified ALDH1A1, NADH fluorescence, propionaldehyde substrate. Potency, µM (titrated, usually from 75.3 µM), hits mostly inhibitors. actives 7.3% (n = 220,000). AID 1030
Target sequence (P00352 whole entry, looked up): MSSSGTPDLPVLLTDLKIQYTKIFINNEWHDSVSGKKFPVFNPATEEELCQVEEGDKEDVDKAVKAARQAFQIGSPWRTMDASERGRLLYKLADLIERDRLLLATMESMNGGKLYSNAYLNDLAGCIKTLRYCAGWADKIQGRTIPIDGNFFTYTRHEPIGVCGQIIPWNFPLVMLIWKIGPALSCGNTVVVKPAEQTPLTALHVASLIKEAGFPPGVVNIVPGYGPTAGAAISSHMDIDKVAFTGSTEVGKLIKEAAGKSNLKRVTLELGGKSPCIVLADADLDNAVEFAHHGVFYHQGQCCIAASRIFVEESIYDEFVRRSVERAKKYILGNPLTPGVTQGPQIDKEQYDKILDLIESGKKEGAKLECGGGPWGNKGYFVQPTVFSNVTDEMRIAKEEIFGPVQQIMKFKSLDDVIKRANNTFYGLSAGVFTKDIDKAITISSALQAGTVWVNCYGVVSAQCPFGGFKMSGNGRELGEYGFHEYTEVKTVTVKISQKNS
Numbers stand for hits; i = inactive; ? = inconclusive; nt = not tested or not shown; [ ] = dose if it differs, or a comment. Unless noted, the call rests on the fitted dose curve; in most records, active means well fitted inhibition curve with a large enough effect (not every such curve was filed as active); inconclusive means small, poorly fitted or top-dose-only effect, or another doubt; inactive means no such curve, though single readings can be large or run the other way.

SMILES	PNC assembly inh	HPGD inh	ALDH1A1 inh
CN1CCN(c2ccc(S(=O)(=O)N3CCCCC3)cn2)CC1	-83	i	i
Cc1ccc(C(=O)NN2C(=O)CSC2=S)cc1	-84	i	i
CN(C)CC(C)(C)CNC(=O)C1CCN(Cc2ccccc2O)CC1	?	i	i
O=C(O)c1sc2cc(C(F)(F)F)cnc2c1-c1ccccn1	nt	nt	i
Cc1cccc(NC(=O)CC2S/C(=N/c3nccs3)N(C)C2=O)c1 (stereo unspecified)	i	i	i
COc1ccc(/C=C/c2cc(OC)c(OC)cc2CC[N+](C)(C)C)cc1	nt	?	i
CCCN(/C=N/c1sc2c(c1C#N)CCCCC2)CCC	i	i	?
COc1ccc(-c2nc3cnc(N4CCOCC4)nc3n(-c3ccccc3)c2=O)cc1	nt	nt	i
O=C1CC(c2ccccc2)NC(=O)N1 (stereo unspecified)	-81	i	i
CCc1cc(C(=O)Cc2ccc(F)cc2)c(O)cc1O	?	i	i
Cc1ccc(C)c(NC(=O)CSc2nnc([C@@H]3CCCN3C(=O)OC(C)(C)C)o2)c1	-119	nt	i
NC(=O)c1cccc([N+](=O)[O-])c1	nt	i	i
CC1CC(C)CN(C(=O)c2cc3c(s2)CCC3)C1 (stereo unspecified)	i	12.6µM	?
CCOC(=O)C1(CC2CCCCO2)CCN(C2CCSCC2)CC1 (stereo unspecified)	nt	nt	i
CC1(C(=O)NCc2ccc(Cl)c(Cl)c2)Oc2ccccc2NC1=O (stereo unspecified)	nt	nt	i
Cc1ccc([N+](=O)[O-])c(N)c1	nt	i	i
Cc1cc(OCCN2CCCC2)ccc1[N+](=O)[O-]	i	i	i
CCN(CC)S(=O)(=O)c1ccc(-c2nnc(SCC(=O)Nc3nc(C)cs3)o2)cc1	-106	i	i
O=c1[nH]snc1N1CCOCC1	nt	nt	i
CCOC(=O)c1ccc(N2CSC3=C(C#N)C(c4cccs4)CC(=O)N3C2)cc1 (stereo unspecified)	i	i	22µM
Cc1ccc(S(=O)(=O)NCC(=O)N(CC(=O)NCc2ccco2)Cc2ccco2)cc1	nt	nt	8.91µM
CCOc1cc(/C=C/C(=O)c2ccc(C)cc2)ccc1OCC(=O)N(C)C	i	i	?
CCOc1c2ccc(C(=O)N[C@H](C)C3CCCCC3)cc2nn1CC	i	?	?
CCC1=C2CC[C@H]3C(=O)NC(=O)[C@H]3[C@H]2[C@@]2(Cc3ccccc3)C(=NCc3ccccc3)OC(=O)N2C1=O	nt	i	i
COc1cc(C(=O)Nc2cccc(-c3nncn3C)c2)cc(OC)c1OC	?	i	i
SMILES	PNC assembly inh	HPGD inh	ALDH1A1 inh
CCOC(=O)C1=C(CSc2n[nH]c(N)n2)NC(=O)NC1C (stereo unspecified)	i	i	i
O=C(CNS(=O)(=O)/C=C/c1ccccc1)OCC(=O)N1CCC(Cc2ccccc2)CC1	-107.4	i	?
O=C(/C=C/c1cccc([N+](=O)[O-])c1)NCCSCc1ccc(Cl)cc1Cl	i	i	?
O=C(NCCOC(=O)c1ccncc1)c1ccccc1	i	i	i
Cn1cnnc1SCC(=O)Nc1ccc2nc(SCc3ccccc3Cl)sc2c1	i	i	25.1µM
C/C(=C\C1CCCCC1)C(NC(=O)c1cccnc1)c1ccc(-c2ccccc2)cc1 (stereo unspecified)	nt	i	i
COc1ccc(-c2oc3ccc(C)cc3c(=O)c2O)cc1OC	nt	i	?
COc1ccc(CNS(=O)(=O)c2ccc(S(=O)(=O)N3CCCCC3)cc2)cc1	?	i	?
O=C(C1CC1)N1CCc2cc(S(=O)(=O)N3CCOCC3)ccc21	i	i	i
COc1ccc(C(C)=O)cc1COC(=O)Cc1n[nH]c(=O)c2ccccc12	i	22.4µM	?
CCC(C)(C)NC(=O)C(c1ccncc1)N(Cc1cccs1)C(=O)Cn1nnc2ccccc21 (stereo unspecified)	i	i	i
COc1ccc(CCNC(=O)COC(=O)c2ccc(N3CCCC3=O)cc2)cc1	nt	nt	i
CCCCN(C)C(=O)C1CCN(C/C(C)=C/c2ccccc2)CC1	i	i	i
Cc1cccc2c(=O)c(C(=O)NCCCN3CCOCC3)c[nH]c12	-100.0	i	i
COC(=O)CC1C(=O)NCCN1C(=O)CSc1nc2ccccc2s1 (stereo unspecified)	nt	nt	18µM
COC(=O)c1ccccc1NC(=O)/C=C/c1cc(OC)c(OC)c(OC)c1	i	?	?
O=S(=O)(NCc1csc(-c2cccnc2)n1)c1ccc(Cl)s1	?	i	i

Assay outcomes: PubChem, National Center for Advancing Translational Sciences (NCATS)
